A selection: hits, their analogues and other compounds. The true share with any hit is near 2.4%.
eIF4E 4G PPI = eIF4E–eIF4G protein interaction inhibitors, primary screen, biochemical, uHTS, TR-FRET, eIF4GI fragment; 220,000 tested, 0.37% active; inhibition, % at 21.7 µM; Eukaryotic translation initiation factor 4E (Mus musculus) + Eukaryotic translation …; TR-FRET eIF4E-eIF4GI(517-606) binding, 2 h;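 active = inhibition above about 30%, limit read from the data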
PABP polyA inh = PABP poly(A) RNA binding inhibitors, primary screen, biochemical, fluorescence polarization, uHTS; Polyadenylate-binding protein 1 (Homo sapiens), P11940; AID 2014, 2009; inhibition, % at 35 µM; 290,000 tested, 1% active;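 note: calls also rest on retests at 20 µM and on dose response follow-up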
PERK inh = block of dimerizer-induced PERK translation repression, primary screen, PERK inhibitor project, CHO PERK-DD cells, SEAP luminescence, HTS. Eukaryotic translation initiation factor 2-alpha kinase 3 (Homo sapiens), Q9NZJ5. CHO PERK-DD fusion, SEAP luminescence translation reporter. inhibition, % at 5.6 µM. 220,000 tested, 0.17% active. AID 1416, 2008;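 active = inhibition above the mean inhibition of all tested compounds plus 3 SD, set separately per screening campaign, cut at about 2.9% in these data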;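 note: PERK kinase domain activated by AP20187 dimerizer at 100 nM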
Target sequence (Q9NZJ5 whole entry, looked up, the tested form may be a part): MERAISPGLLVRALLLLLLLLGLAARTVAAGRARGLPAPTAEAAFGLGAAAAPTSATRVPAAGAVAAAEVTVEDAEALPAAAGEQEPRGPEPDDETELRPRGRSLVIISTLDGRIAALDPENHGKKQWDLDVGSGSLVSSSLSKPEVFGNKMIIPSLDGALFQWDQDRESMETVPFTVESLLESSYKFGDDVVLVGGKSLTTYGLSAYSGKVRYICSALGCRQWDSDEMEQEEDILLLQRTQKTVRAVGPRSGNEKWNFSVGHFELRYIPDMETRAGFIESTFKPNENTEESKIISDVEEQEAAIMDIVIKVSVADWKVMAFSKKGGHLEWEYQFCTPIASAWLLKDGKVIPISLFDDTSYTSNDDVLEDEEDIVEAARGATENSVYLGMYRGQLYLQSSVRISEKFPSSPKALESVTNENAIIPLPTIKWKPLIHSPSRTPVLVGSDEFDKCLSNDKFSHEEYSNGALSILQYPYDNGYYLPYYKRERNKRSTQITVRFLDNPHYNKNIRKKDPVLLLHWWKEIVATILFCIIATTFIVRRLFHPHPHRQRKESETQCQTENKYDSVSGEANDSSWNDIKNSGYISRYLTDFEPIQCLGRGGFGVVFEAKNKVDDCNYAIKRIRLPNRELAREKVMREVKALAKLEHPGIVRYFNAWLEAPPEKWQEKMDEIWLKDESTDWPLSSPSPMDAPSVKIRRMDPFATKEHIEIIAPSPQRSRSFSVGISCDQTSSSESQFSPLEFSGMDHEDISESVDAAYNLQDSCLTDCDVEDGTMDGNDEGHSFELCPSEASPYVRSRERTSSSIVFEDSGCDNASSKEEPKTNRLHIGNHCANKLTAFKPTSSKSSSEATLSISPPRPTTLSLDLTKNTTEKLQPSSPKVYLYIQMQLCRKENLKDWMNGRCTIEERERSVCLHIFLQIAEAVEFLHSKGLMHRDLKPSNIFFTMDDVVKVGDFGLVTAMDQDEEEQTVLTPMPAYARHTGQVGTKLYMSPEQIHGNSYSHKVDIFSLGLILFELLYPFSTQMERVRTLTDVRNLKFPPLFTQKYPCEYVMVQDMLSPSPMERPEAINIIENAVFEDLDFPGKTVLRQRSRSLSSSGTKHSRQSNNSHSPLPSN
PfM18AAP inh = PfM18AAP inhibitors, malaria aminopeptidase, primary screen, biochemical, QFRET, recombinant enzyme. M18 aspartyl aminopeptidase (Plasmodium falciparum 3D7). H-Glu-NHMec fluorogenic cleavage. inhibition, % at 7.35 µM. 290,000 tested, 1.2% active. AID 1822, 2009;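 active = inhibition above the campaign mean inhibition over all tested compounds plus 3 SD, cut at about 28% in these data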
PABP1 MLLE inh = inhibitors of PABP1 MLLE–PAM2 peptide binding, primary screen, biochemical, fluorescence polarization, FITC-PAM2, GST-MLLE; inhibition, % at 20 µM; 360,000 tested, 0.36% active; in the data active = inhibition above about 35%, passing the limit was not always enough
eIF4H inh = human eIF4H binding inhibitors, primary screen, translation initiation inhibitor project, biochemical, uHTS, fluorescence polarization | 290,000 tested, 0.94% active | inhibition, % at 35 µM | Eukaryotic translation initiation factor 4H (Homo sapiens), Q15056 | AID 2012, 2009 | eIF4H fluorescence polarization binding assay;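 note: calls also rest on retests at 20 µM and on dose response follow-up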
Of the large screens only hits and unclear results are named; the others gave an inactive call; ! = not confirmed by another sample; [ ] = another dose, or the depositor's remark. Unless noted, the rule behind the calls is not given here.

CC(=O)Nc1ccc(-c2ccnc3c2CC(C)(C(=O)NCCc2ccccc2)O3)cc1 (centres undefined)	none (no result: eIF4E 4G PPI, PABP polyA inh, PERK inh, PfM18AAP inh, eIF4H inh)
CC(=O)N(C1=C(N2CCOCC2)C(=O)c2ccccc2C1=O)c1ccc(C(=O)O)cc1	eIF4E 4G PPI 36
Cn1c(C(=O)N[C@@H](C(=O)O)c2ccccc2)cc2cc(F)ccc21	none (no result: eIF4E 4G PPI, PERK inh)
CC(C)P(=O)(c1cccc(C(=O)O)c1)C(C)C	none
CCC(=O)Nc1ccc(C(=O)CSc2nnc(-c3ccccc3F)n2C2CC2)cc1	eIF4H inh 73
Cc1ccc(C(=O)NC(=S)NNS(=O)(=O)c2ccccc2)cc1	PABP1 MLLE inh 41.1
Cc1ccc(CNc2ccc(CNc3ncn[nH]3)cc2)cc1	none
CCN(CC)c1ccc(N2C(=O)CSC2=S)cc1	eIF4H inh 62
O=c1oc2ccccc2c(NCc2ccccc2)c1[N+](=O)[O-]	none
COc1ccc(NC(=O)CCS(=O)(=O)c2ccc(OC)cc2)cc1	none
CNc1ccc(Cl)cc1C(N)=O	PABP polyA inh 63.2
COC(=O)c1ccccc1NC(=O)CCS(=O)(=O)c1ccc(Br)cc1	eIF4H inh 85.9
CC(=O)NN1C(=O)c2ccccc2NC1c1ccccn1 (centres undefined)	PfM18AAP inh 39.8
Cc1cc(Cl)ccc1OCC(=O)n1cc(C(=O)c2cc(Cl)ccc2O)cn1	PfM18AAP inh 30.5 (no result: PABP1 MLLE inh)
COc1ccc([N+](=O)[O-])cc1NC(=O)CCS(=O)(=O)c1ccc(Br)cc1	eIF4H inh 96.0 (no result: eIF4E 4G PPI, PERK inh)
O=C(C1CC(c2cccc(Br)c2)=NO1)N1CCc2ccccc2C1 (centres undefined)	eIF4H inh 53
O=C(c1sc2cc(F)ccc2c1Cl)N1CCN(c2ccccc2)CC1	PABP polyA inh active, eIF4H inh 75.8
O=C1/C(=C/c2ccco2)N=C(N2CCCCC2)N1c1ccccc1	PABP polyA inh active, eIF4H inh 87.8
C=CCn1c(SCC#N)nnc1-c1ccc2ncccc2c1	eIF4E 4G PPI 97.6
O=C(O)c1ccc(-c2ccc(/C=C3\NC(=O)N(Cc4ccc(Cl)cc4)C3=O)o2)cc1Cl	PABP polyA inh 71.1
CC(Cc1ccccc1)NC(=S)CN1CCCC1=S (centres undefined)	eIF4H inh 53
CC(C)c1ccc(CN(C(=O)c2ccco2)C2CCS(=O)(=O)C2)cc1 (centres undefined)	none (no result: eIF4E 4G PPI, PERK inh)
Cn1c(SCC(=O)NC(=O)NCc2ccccc2)nnc1C(F)(F)F	none (no result: eIF4E 4G PPI, PABP polyA inh, PERK inh, PfM18AAP inh, eIF4H inh)
Cc1cc(C)cc(NC2=CC(=O)CC(c3ccco3)C2)c1 (centres undefined)	none
O=CNn1cnc2c(oc3nc(-c4ccccc4)cc(-c4ccco4)c32)c1=O	eIF4H inh 51
COc1ccc(C2(c3ccc(OC)cc3)NC(=O)N(CC(=O)N(C)C)C2=O)cc1	none (no result: eIF4E 4G PPI, PERK inh)
COc1ccc(NC(=O)CSc2ccccc2)cn1	PABP1 MLLE inh 42
CCO/N=C(\C)c1c(O)c(CC)c(-c2ccccc2)n(-c2ccccc2)c1=O	none
COc1cc(/C=N/n2c(-c3ccc4c(c3)NC(=O)CO4)csc2=Nc2cccc(C)c2)ccc1O	none
COc1ccc(/C=N/NC(=O)c2nn(-c3ccc(Cl)cc3)c(=O)c3c(N)scc23)cc1	none
CCN1CC2=C(OC(N)=C(C#N)C2c2cccs2)/C(=C\c2cccs2)C1 (centres undefined)	PABP polyA inh 104, eIF4H inh 98
CCN(CC)C(=O)C(=O)N/N=C/c1cccs1	PERK inh 3.1
Cc1ccc(C(=O)N/C(=C\c2ccco2)C(=O)N2CCCCC2)cc1	none (no result: eIF4E 4G PPI, PERK inh)
O=C(NC(c1ccc(Cl)cc1)c1ccccn1)C1CCN(CCOc2ccc(Cl)cc2Cl)CC1 (centres undefined)	none (no result: eIF4E 4G PPI, PABP polyA inh, PERK inh, PfM18AAP inh, eIF4H inh)
O=C(O)c1cccc(COc2ccc3c(c2)CCC3)c1	none
COc1ccc(/C=N/NC(=O)c2nn(-c3ccccc3)c(=O)c3c(N)scc23)cc1	eIF4H inh 71
Cc1nn(-c2ccccc2)c(Cl)c1C(=O)NNC(=O)c1ccccc1O	none (no result: eIF4E 4G PPI, PABP polyA inh, PERK inh, PfM18AAP inh, eIF4H inh)
CCCc1n(CC(O)COCc2ccccc2)c2ccccc2[n+]1C (centres undefined)	none
Cc1oc(-c2ccc(Cl)cc2)nc1CN1CCC(C(=O)NCc2ccco2)CC1	eIF4E 4G PPI 64.3
O=C(O)c1ccccc1NSc1ccccc1[N+](=O)[O-]	none
O=C1CSC(=S)N1c1ccccc1	none (no result: eIF4E 4G PPI, PABP polyA inh, PERK inh, PfM18AAP inh, eIF4H inh)
NC(=O)C1C2CCC(C2)C1C(N)=O (centres undefined)	none (no result: eIF4E 4G PPI, PABP polyA inh, PERK inh, PfM18AAP inh, eIF4H inh)
Fc1ccc(F)c(C2=NNC(=NCC3CCCO3)SC2)c1 (centres undefined)	PABP1 MLLE inh 64
COc1cccc(NC(=O)C2(C)CCN2C(=O)Cc2cccc3ccccc23)c1 (centres undefined)	none (no result: eIF4E 4G PPI, PABP polyA inh, PERK inh, PfM18AAP inh, eIF4H inh)
NNC(=O)c1ccc(N2CCc3ccccc32)c([N+](=O)[O-])c1	none
O=C(CSc1nccc(=O)[nH]1)N1CCCc2ccccc21	PABP1 MLLE inh 38
CCN(CC(O)CON=C1c2ccccc2-c2ccccc21)S(=O)(=O)c1ccc(C)cc1 (centres undefined)	PABP polyA inh 1.5, eIF4H inh 80
CC(C)(C)NC(=O)CCN(/N=C/c1ccc([N+](=O)[O-])o1)C1=NS(=O)(=O)c2ccccc21	eIF4H inh 82.1
Cc1ccc(-c2csc3nc(CN(C)Cc4ccccc4)[nH]c(=O)c23)cc1	PABP polyA inh 0.3, eIF4H inh 97.8
CCCCOC(=O)Nc1nnc(SCCOc2ccc(C)cc2)s1	eIF4E 4G PPI 43.5[fluorescence artefact?]
Cc1c2c(=O)n(-c3nc4ccccc4s3)nc-2cc(O)n1Cc1ccccc1	eIF4E 4G PPI 32, PABP polyA inh 50, eIF4H inh 60
CCOC(=O)c1ncn2c1CN(C)C(=O)c1cc(F)ccc1-2	PERK inh 3.1!
COc1ccc(-c2cc(C(=O)N3CCN(c4ccccc4O)CC3)c3ccccc3n2)cc1	none (no result: eIF4E 4G PPI, PABP polyA inh, PERK inh, PfM18AAP inh, eIF4H inh)
CCOC(=O)C1=C(CS(=O)(=O)c2ccc(F)c(C)c2)NC(=O)NC1c1ccc(O)c(O)c1 (centres undefined)	PfM18AAP inh 74.8
Fc1cccc(CSc2ccc(-c3ccco3)nn2)c1	none
CCOC1=C2CN(S(=O)(=O)c3ccc(C)cc3)[C@@H](c3ccccc3)C[C@H]2[C@H]2C(=O)N(c3ccccc3)C(=O)[C@H]2C1	PABP1 MLLE inh 48.8 (no result: eIF4E 4G PPI, PABP polyA inh, PERK inh, PfM18AAP inh, eIF4H inh)

Assay outcomes deposited in PubChem BioAssay by several laboratories.
